USP10 inh = inhibitors of human USP10 deubiquitinase | 47,000 compounds, 1.1% hits | Ubiquitin carboxyl-terminal hydrolase 10 (Homo sapiens), Q14694 | purified USP10, Ub-rhodamine fluorescence, 60 min | AID 1645856, 2021 | inhibition, % at 20 µM
USP8 inh = inhibitors of human USP8 deubiquitinase. Ubiquitin carboxyl-terminal hydrolase 8 (Homo sapiens), P40818. purified USP8, Ub-rhodamine cleavage fluorescence, 30 min. inhibition, % at 20 µM. 47,000 compounds, 4.2% hits. AID 1645853, 2021
Target sequence (P40818 whole entry, looked up): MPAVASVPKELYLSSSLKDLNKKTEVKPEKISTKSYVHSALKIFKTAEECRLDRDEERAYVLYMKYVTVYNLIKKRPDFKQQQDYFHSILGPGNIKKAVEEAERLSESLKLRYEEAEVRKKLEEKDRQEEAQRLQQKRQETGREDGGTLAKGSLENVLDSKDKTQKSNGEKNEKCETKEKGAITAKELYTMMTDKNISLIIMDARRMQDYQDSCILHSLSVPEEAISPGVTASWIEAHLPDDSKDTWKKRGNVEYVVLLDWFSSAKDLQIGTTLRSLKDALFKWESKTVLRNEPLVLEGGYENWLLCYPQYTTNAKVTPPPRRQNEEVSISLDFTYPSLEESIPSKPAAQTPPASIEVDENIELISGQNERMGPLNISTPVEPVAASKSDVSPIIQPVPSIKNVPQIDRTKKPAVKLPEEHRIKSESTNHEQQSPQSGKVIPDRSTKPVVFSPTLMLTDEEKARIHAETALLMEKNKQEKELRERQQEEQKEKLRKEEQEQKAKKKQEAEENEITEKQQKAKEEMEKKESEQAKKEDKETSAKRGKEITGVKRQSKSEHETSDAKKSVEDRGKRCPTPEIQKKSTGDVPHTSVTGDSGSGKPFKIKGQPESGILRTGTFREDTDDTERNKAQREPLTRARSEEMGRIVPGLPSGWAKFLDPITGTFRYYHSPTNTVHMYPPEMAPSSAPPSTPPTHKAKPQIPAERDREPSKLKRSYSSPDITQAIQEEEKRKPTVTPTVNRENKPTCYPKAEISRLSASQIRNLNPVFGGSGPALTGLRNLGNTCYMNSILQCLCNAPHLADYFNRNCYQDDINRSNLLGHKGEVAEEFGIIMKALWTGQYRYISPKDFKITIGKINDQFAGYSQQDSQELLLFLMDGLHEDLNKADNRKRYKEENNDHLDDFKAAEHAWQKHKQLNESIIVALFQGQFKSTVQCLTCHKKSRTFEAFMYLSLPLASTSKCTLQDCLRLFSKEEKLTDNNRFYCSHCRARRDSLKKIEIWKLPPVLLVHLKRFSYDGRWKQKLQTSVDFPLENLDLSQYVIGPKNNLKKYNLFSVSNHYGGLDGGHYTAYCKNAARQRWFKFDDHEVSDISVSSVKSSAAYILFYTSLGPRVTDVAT
USP7 inh = inhibitors of human USP7 deubiquitinase; 47,000 compounds, 0.3% hits; AID 1645854, 2021; inhibition, % at 20 µM; Ubiquitin carboxyl-terminal hydrolase 7 (Homo sapiens), Q93009; purified USP7, Ub-rhodamine cleavage fluorescence
UCHL1 block = inhibitors of human UCHL1 deubiquitinase; Ubiquitin carboxyl-terminal hydrolase isozyme L1 (Homo sapiens), P09936; 47,000 compounds, 0.2% hits; inhibition, % at 20 µM; purified UCHL1, Ub-rhodamine cleavage fluorescence
Starred values were filed as active, the others as inactive. Compounds with a hit are over-represented: about 4.6% of the library has one in this group of screens. No stated cut-off is given here; in the data, active means inhibition above about 30%; inactive means the rest.

SMILES | USP10 inh | USP8 inh | USP7 inh | UCHL1 block
O=C(c1c2c(-c3ccncc3)ncnc2n2ccccc12)N1CCOCC1 | -2 | 33* | -88 | -80
CCOC(=O)c1noc2nc(C)nc(NCc3ccccc3OC)c12 | -2 | 43* | 2 | 3
Cc1nc(-c2ccccc2)sc1C(=O)Nc1ccc2c(c1)OCCO2 | 9 | 9 | -2 | 5
COc1ccc(Cl)cc1NC(=O)c1cc(-c2ccccn2)n[nH]1 | 47* | 84* | 58* | 13
O=C(NCc1ccccn1)c1nc(-c2cn(-c3ccc(Cl)cc3)nn2)no1 | 6 | 50* | 2 | 4
COc1ccc(NC2c3ccccc3C(=O)N2c2ccccn2)cc1 (stereo not drawn) | -9 | 83* | -9 | 3
O=C(Nc1cccc(N2CCCCC2=O)c1)c1ccc2c(c1)OCO2 | 1 | -15 | 0 | -6
CCC(Sc1cccc(NC(=O)C2CCCCC2)c1)C(=O)Nc1cc([N+](=O)[O-])ccc1C (stereo not drawn) | 0 | 63* | -104 | 27
CC1CCN(C(=O)[C@@H]2CC[C@@H]3[C@@H](CCN3Cc3cnn(C)c3)O2)CC1 | 0 | -130 | 5 | 2
CCN1C(=O)[C@H]2CN(Cc3cccnc3)C[C@H]2C12CCN(C(=O)NC(C)C)CC2 | 1 | -11 | -1 | -3
COc1cc2c(cc1OC)-c1cc(Oc3ccc4cccnc4c3)nc(=O)n1CC2 | -10 | 35* | -12 | -9
Cc1ccc(OCC(=O)Nc2ccc3c(c2)CN(C(=O)c2ccco2)CC3)cc1 | 17 | 33* | -25 | 6
COc1ccccc1OCC(=O)NCc1cc(-c2ccc(F)cc2)on1 | 4 | -1 | -1 | 0
COc1ccc(-n2cc(C(=O)NCCc3ccc(F)cc3)nn2)cc1 | 17 | 37* | 13 | 4
COc1ccc(S(=O)(=O)Nc2cc(-c3ccncc3)no2)cc1Cl | -6 | -69 | -2 | -5
Fc1ccc(OCc2nc(-c3cccc(-c4ccn[nH]4)c3)no2)cc1 | 17 | 33* | 4 | 2
Cc1ccc(-c2[nH]c3ccccc3c2C2c3ccccc3C(=O)N2CC(=O)O)cc1 (stereo not drawn) | 12 | 61* | -1 | -2
N#Cc1ccc(NC(=O)Nc2ccc(OCc3ccccc3)cc2)cc1 | 7 | 22 | 9 | 0
CCOc1ccc2c(c1)c(=O)c(C(=O)c1ccccc1)cn2CC(=O)Nc1ccccc1 | 29 | 43* | 27 | 4
CCC(=O)Oc1cn(-c2ccc(C(C)C)cc2)c2nc(CC)n3c4ccccc4nc3c12 | -3 | 47* | 2 | -1
O=C(c1ncn2c1CNS(=O)(=O)c1ccccc1-2)N1CCCC1 | -1 | -6 | -3 | -2
CCc1nc(SCC(=O)NCCc2ccc(OC)c(OC)c2)c2oc3ccccc3c2n1 | 0 | 3 | 0 | -1
CC(NC(=O)C1=CCN(Cc2ccc(F)cc2)CC1)c1ccccc1 (stereo not drawn) | -2 | -4 | -6 | -3
Cc1cc2cc(CCNC(=O)c3ccc(F)cc3)c(=O)[nH]c2cc1C | 2 | -97 | -2 | 0
CS(=O)(=O)N1Cc2ccccc2CC1C(=O)Nc1ncc(Cc2ccccc2)s1 (stereo not drawn) | 3 | -70 | 10 | 9
SMILES | USP10 inh | USP8 inh | USP7 inh | UCHL1 block
COc1ccccc1CNC(=O)C1CCCN(c2nc3c(C)cc(C)cc3s2)C1 (stereo not drawn) | 1 | -16 | -5 | -4
Cc1nn(-c2ccc(F)cc2)cc1-c1noc(C(=O)NCc2ccccn2)n1 | 5 | 35* | -17 | 2
Cc1noc(-c2ccc(-n3cnc(C(=O)NC4CCCCCC4)c3)nc2)n1 | 0 | 35* | 6 | 2
Cc1cccc(C)c1NC(=O)CN1C(=O)CC(c2ccccc2)=Nc2ccccc21 | 39* | -11 | 3 | -3
CCOc1ccccc1-c1noc(-c2c(O)c3ccccc3[nH]c2=O)n1 | 3 | 0 | 0 | 0
O=C(Cn1c(=O)n(-c2ccc(F)cc2)c(=O)c2oc3ccccc3c21)NC1CCCCC1 | 7 | 41* | 7 | -1
Cc1ccc(NC(=O)Cn2c3ncccc3c(=O)n2-c2ccccc2)cc1 | 2 | 2 | 5 | -1
Cc1nn(-c2ccccc2)c2c1C(c1cccnc1)c1c(ncn3nc(-c4cccc5ccccc45)nc13)O2 (stereo not drawn) | 8 | 16 | 9 | 9
Cn1cc(NC(=O)Nc2cccc(C(F)(F)F)c2)c2ccccc2c1=O | 68* | 97* | -34 | 27
COc1cc(N)c(Cl)cc1C(=O)OCC(=O)Nc1ccc(N2CCOCC2)cc1 | 0 | 39* | 7 | 4
O=C(C1CCCC1)N1CCCC(Cc2cc(-c3ccccc3)no2)(C(=O)O)C1 (stereo not drawn) | -2 | -2 | -2 | -3
CC1CCN(c2nc(F)c3c(c2F)S(=O)(=O)CCN3Cc2ccccc2)CC1 | -1 | 92* | 1 | 5
COc1ccc(Nc2nc(C(=O)NCc3ccccc3)cc3occc23)cc1 | 15 | 55* | -3 | 4
CC(Nc1ncnc2cc(-c3ccc(Cl)cc3)sc12)c1ccccn1 (stereo not drawn) | 14 | 57* | 5 | 0
COc1c(C)c(OC(=O)c2c(C)c(C)c(OC(=O)c3c(C)c(C)c(O)c(C)c3O)c(C)c2OC)c(C)c(C)c1C(=O)O | 66* | 9 | 5 | 0
NCCNC(=O)N1CCN(c2nc(-c3cccnc3)nc3ccccc23)CC1 | 4 | -92 | 3 | 0
COc1cc(Cl)c(C)cc1NC(=O)Cn1c(=O)n(CC(=O)NCc2ccco2)c(=O)c2ccccc21 | 43* | 64* | -22 | 8
Nc1c2c(nn1-c1ccc(C(=O)O)cc1)CNC2 | 1 | -27 | 2 | 2
COc1ccc(NS(=O)(=O)c2cc(NC(=O)/C=C/c3ccco3)ccc2N2CCCC2)cc1 | 17 | 76* | 13 | 18
O=C(NC1CCCC1)c1cccn1Cc1noc(-c2ccccc2)n1 | 3 | 32* | -10 | 6
O=C(Nc1ccc(-n2cccc2)cc1)c1ccc(F)cc1 | 6 | 20 | 6 | 0
CCOC(=O)c1cc(C#N)c(NCc2ccccc2OC)nc1-c1ccccc1 | 10 | -8 | 6 | 5
O=C(NCc1ccccc1)c1cc2occc2c(Nc2ccc(F)cc2)n1 | 18 | -11 | 2 | 1
Cc1ccc(NC(=O)C2CCCC2)cc1S(=O)(=O)N1CCOCC1 | 0 | -3 | 1 | -2
COCC(=O)NCc1ccc(-c2nc(C3CC3)ncc2-c2ccccn2)cc1 | -3 | -3 | -2 | -2
O=C(Cc1ccccc1[N+](=O)[O-])N1CCc2ccccc21 | 0 | -27 | -137 | -1

Screening data from PubChem.
